Screening data from PubChem BioAssay.
This is one part of a sample in which hits are shown more often than they occur.
ST2 inh = inhibitors of human ST2 (IL1RL1) binding to IL-33, primary screen, biochemical, AlphaLISA; inhibition, % for hits at 17 µM; Interleukin-1 receptor-like 1 (Homo sapiens), Q01638; AID 1259354, 2018; AlphaLISA ST2-Fc/biotin-IL-33 interaction, 1 h; 78,000 compounds, 2.3% hits; in the data active = inhibition above about 30%
Target sequence (Q01638 whole entry, looked up): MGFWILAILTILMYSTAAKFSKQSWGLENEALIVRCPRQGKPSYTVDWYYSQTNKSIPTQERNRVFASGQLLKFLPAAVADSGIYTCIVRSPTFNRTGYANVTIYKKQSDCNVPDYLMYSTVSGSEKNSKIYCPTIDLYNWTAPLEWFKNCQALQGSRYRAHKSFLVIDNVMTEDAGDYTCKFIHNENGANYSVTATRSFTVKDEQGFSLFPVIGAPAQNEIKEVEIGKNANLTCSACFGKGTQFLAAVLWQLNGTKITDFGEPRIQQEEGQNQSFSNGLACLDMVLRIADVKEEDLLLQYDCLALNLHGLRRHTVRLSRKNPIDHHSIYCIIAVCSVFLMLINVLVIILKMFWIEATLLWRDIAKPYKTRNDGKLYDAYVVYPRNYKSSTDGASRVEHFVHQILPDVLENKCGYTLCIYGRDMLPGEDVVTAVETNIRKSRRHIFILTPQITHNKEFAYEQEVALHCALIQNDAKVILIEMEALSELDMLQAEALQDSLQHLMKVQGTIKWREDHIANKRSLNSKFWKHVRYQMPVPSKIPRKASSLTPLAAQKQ
* hit, by the source's call; i = inactive; ! = not active in a repeat.

SMILES | ST2 inh
CCOC(=O)C1CCCN(S(=O)(=O)c2cc(Br)cc3c2N(C(C)=O)C(C)C3)C1 (stereo not drawn) | i
COc1ccc(Br)cc1C=Nc1c(-c2ccco2)nc2ccccn12 | 30%*
COCCN(Cc1sccc1C)C(=O)c1scc2c1OCCO2 | i
CCOc1ccc(-c2nc3s/c(=C\c4ccc(Cl)cc4)c(=O)n3n2)cc1 | i
COc1ccc(Cl)cc1/C=C1/NC(=O)NC1=O | i
Cc1[nH]n(-c2ccccc2)c(=O)c1C=Nc1cccc(N)c1 | i
COc1ccccc1/C=C1\C(=O)N(c2ccc(Cl)cc2Cl)N=C1C | i
C=CCN1C(=O)c2ccccc2Sc2ccc(C(=O)O)cc21 | i
CCC(C)n1c(=N)c(C(=O)NC2CCCCC2)cc2c(=O)n3ccccc3nc21 (stereo not drawn) | i
COc1cccc(Cn2nc(C(=O)NC3CC3)c3c2CCN(C(=O)CCc2c[nH]c4ccccc24)C3)c1 | i
Cc1ccccc1SC1CCN(C(=O)c2cn(C3CCCCCC3)nn2)CC1 | i
COc1ccc2cc3cc(C(=O)Nc4cc([N+](=O)[O-])ccc4OC)oc3nc2c1 | i
O=c1oc(-c2cc([N+](=O)[O-])ccc2Cl)nc2ccc(Br)cc12 | i
CCOc1ccc(/C=C2\N=C(c3ccccc3Cl)OC2=O)cc1 | i
Cc1cc(CNC(=O)c2cnn(-c3nccc(-c4cc(C)sc4C)n3)c2C)on1 | 30%*
Cc1ccc(Cl)cc1-c1ccc(/C=C/[N+](=O)[O-])o1 | 51%*
COC(=O)c1cccc(NC(=S)N[C@H]2CO[C@H]3[C@@H]2OC[C@@H]3n2nnnc2Oc2cccc(N(C)C)c2)c1 | i
O=C1OC(c2ccc(Br)cc2)=N/C1=C\c1ccccc1 | i
COCC(=O)NC[C@@H]1C=C(C)[C@H](CC(=O)O)C[C@H]1C(C)C | 32%*
O=C(c1ccc2nc3ccccc3c(=O)n2c1)N1CCN(c2cccc(Cl)c2)CC1 | i
Cc1ccoc1C(=O)NCCC(=O)Nc1cccc2ccccc12 | i
COc1ccc(-n2ncc3c(Nc4cc(OC)ccc4OC)ncnc32)cc1 | i
CCSc1nnc(-c2cccnc2)n1Cc1ccccc1 | i
COc1ccc(-n2nc3c(c2NC(=O)c2ccc(OC)cc2OC)CSC3)cc1 | i
COc1ccc(Nc2cc(C)nc(N3CCN(S(=O)(=O)c4ccc(C)cc4C)CC3)n2)cc1 | i
SMILES | ST2 inh
CC1CCc2cc(F)ccc2N1S(C)(=O)=O (stereo not drawn) | i
CC1(C)CCN2CCC(C)(C)c3c(O)ccc1c32 | 73%*
COc1ccc(N(C(=O)Cn2nnnc2N)C2(C(=O)Nc3c(C)cccc3C)CCCCC2)cc1 | i
CC(C)CCn1nc(C(=O)N2CCOCC2)c2c1CCN(Cc1ccc(Oc3ncccn3)cc1)C2 | i
Cc1ccc(C(=O)Nc2nc(-c3ccc(F)cc3)cs2)o1 | i
CCOc1ccc(-n2c(=O)[nH]c3ccsc3c2=O)cc1 | i
CS(=O)(=O)N(Cc1ccccc1Cl)c1ccc(C(=O)N2CCc3ccccc3C2)cc1 | i
CC(=O)c1cccc(NC(=O)C(Cc2ccccc2)N2C(=O)c3ccccc3C2=O)c1 (stereo not drawn) | i
CCc1ccc2c(c1)C1(NN=C(c3ccc(C)cc3)S1)C(=O)N2 (stereo not drawn) | 45%*
CC(c1ccc(-c2ccc(CN3CCN(C)CC3)cn2)cc1)N1CCOCC1 (stereo not drawn) | i
CCC(=O)Nc1cccc(C(=O)NC(C)Cn2cccn2)c1 (stereo not drawn) | i
COc1cccc(NC(=O)c2nn(-c3ccc(Cl)cc3)c(=O)c3ccccc23)c1 | i
COc1ccc(N2CC(NC(=O)c3ccc(Br)o3)CC2=O)cc1 (stereo not drawn) | 31%*
Clc1ccc2nc(-c3ccco3)c(Nc3ccc4c(c3)OCO4)n2c1 | i
Cc1cccc(S(=O)(=O)N2CCSC2c2ccccc2Cl)c1 (stereo not drawn) | i
CC1SC2(CCCCC2)N(c2ccc(Cl)cc2)C1=O (stereo not drawn) | i
c1c2c(cc3sc(N4CCCC4)nc13)OCO2 | i
O=[N+]([O-])c1cc2c(cc1CN1CCN(c3ccc(F)cc3)CC1)OCO2 | 36%*
CCCCOc1ccc(-c2cnc(S(C)(=O)=O)nc2)cc1 | i
COc1cc(C2C(C#N)=C(N)OC3=C2C(=O)CC(c2ccccc2)C3)cc(OC)c1OC (stereo not drawn) | i
Clc1ccc(CO/N=C2/CCCc3nonc32)c(Cl)c1 | i
COc1ccccc1Nc1cc(C(F)(F)F)nc2c(OC)ccc(OC)c12 | 39%*
